According to PubChem BioAssay AID1159580 (chemical genetic matrix, 2015):
Where “and” joins values, the source holds several entries; their conditions need not be identical. Equal values may be shown once. Out of some 5,500 compounds screened, about 2,000 (36%) were called active. Roughly 18% stayed inconclusive and do not appear here. Cut-off read from the data, not from the text of the source: active = normalized growth mostly below about 0.91 (no sharp cut-off); inconclusive = no clear call, values can overlap the other calls; inactive = mostly above about 0.92. The list shows a part of the results.

Experiment: chemical genetic growth profiling, strain panel (AID 1159580);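 note: tested at 20 µM; growth read once vehicle control cultures reached saturation at 30 °C; 1 = growth at the plate median or of vehicle wells; lower values mean less growth of the strain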
Settings: S. cerevisiae deletion strains, growth OD

Measured: normalized growth

C[N+](C)(C)CCOP(=O)([O-])OP(=O)(O)OC[C@H]1OC(n2ccc(N)nc2=O)[C@H](O)[C@@H]1O (some centres not stated)
inactive: locus YAL013W, strain DEP1, active compounds read low 0.99 | locus YAL021C, strain ccr4, active compounds read low 1 | locus YAL026C, strain drs2, active compounds read low 1 | locus YAL030W, strain snc1, active compounds read low 0.991 | locus YBL061C, strain skt5, active compounds read low 0.983 | locus YBR009C, strain hhf1, active compounds read low 1.01 | locus YBR021W, strain FUR4, active compounds read low 1.01 | locus YBR023C, strain chs3, active compounds read low 0.987 | locus YBR171W, strain sec66, active compounds read low 0.962 | locus YBR229C, strain ROT2, active compounds read low 1 | locus YBR231C, strain swc5, active compounds read low 0.976 | locus YBR279W, strain paf1, active compounds read low 0.992 | locus YCL011C, strain gbp2, active compounds read low 0.998 | locus YCL016C, strain dcc1, active compounds read low 1.01 | locus YCL029C, strain bik1, active compounds read low 0.999 | locus YCL061C, strain MRC1, active compounds read low 0.972 | locus YCL069W, strain vba3, active compounds read low 0.975 | locus YCR088W, strain abp1, active compounds read low 0.98 | locus YDL005C, strain med2, active compounds read low 0.977 | locus YDL035C, strain GPR1, active compounds read low 0.993 | locus YDL040C, strain nat1, active compounds read low 0.979 | locus YDL074C, strain BRE1, active compounds read low 0.972 | locus YDL101C, strain DUN1, active compounds read low 0.999 | locus YDL134C, strain PPH21, active compounds read low 1.01 | locus YDL185W, strain tfp1, active compounds read low 0.992 | locus YDL192W, strain arf1, active compounds read low 1.01 | locus YDR001C, strain nth1, active compounds read low 0.978 | locus YDR069C, strain doa4, active compounds read low 0.976 | locus YDR101C, strain arx1, active compounds read low 0.989 | locus YDR137W, strain rgp1, active compounds read low 0.991 | locus YDR150W, strain NUM1, active compounds read low 1 | locus YDR159W, strain sac3, active compounds read low 1 | locus YDR162C, strain NBP2, active compounds read low 0.981 | locus YDR195W, strain ref2 0.94 | locus YDR297W, strain sur2, active compounds read low 0.989 | locus YDR318W, strain mcm21, active compounds read low 1.01 | locus YDR334W, strain swr1, active compounds read low 0.974 | locus YDR335W, strain msn5, active compounds read low 0.991 | locus YDR388W, active compounds read low 1 | locus YDR392W, strain spt3, active compounds read low 1.05 | locus YDR502C, strain sam2, active compounds read low 0.995 | locus YEL003W, strain gim4, active compounds read low 0.986 | locus YEL037C, strain rad23, active compounds read low 0.976 | locus YEL061C, strain CIN8 (second series), active compounds read low 0.971 | locus YEL061C, strain CIN8, active compounds read low 0.996 | locus YER015W, strain faa2, active compounds read low 1 | locus YER016W, strain bim1, active compounds read low 0.985 | locus YER110C, active compounds read low 1 | locus YER111C, strain swi4, active compounds read low 0.978 | locus YER155C, strain BEM2 (second series), active compounds read low 0.98 | locus YER155C, strain BEM2, active compounds read low 0.995 | locus YER167W, strain BCK2, active compounds read low 1.02 | locus YFR010W, strain ubp6, active compounds read low 0.974 | locus YGL078C, strain dbp3, active compounds read low 0.998 | locus YGL086W, strain mad1, active compounds read low 1.01 | locus YGL167C, strain pmr1, active compounds read low 0.973 | locus YGL173C, strain kem1, active compounds read low 0.983 | locus YGL227W, strain vid30, active compounds read low 0.973 | locus YGL240W, strain doc1, active compounds read low 0.969 | locus YGL248W, strain PDE1, active compounds read low 1.02 | locus YGL253W, strain hxk2, active compounds read low 0.993 | locus YGR078C, strain PAC10, active compounds read low 0.997 | locus YGR135W, strain pre9, active compounds read low 0.987 | locus YGR229C, strain SMI1, active compounds read low 0.98 | locus YGR252W, strain gcn5, active compounds read low 1.02 | locus YHR013C, strain ard1, active compounds read low 0.969 | locus YHR027C, strain rpn1, active compounds read low 0.992 | locus YHR030C, strain SLT2, active compounds read low 0.998 and 1 | locus YHR079C, strain IRE1 (second series), active compounds read low 1.01 | locus YHR079C, strain IRE1, active compounds read low 1.01 | locus YHR094C, strain hxt1, active compounds read low 0.997 | locus YHR129C, strain ARP1, active compounds read low 1.01 | locus YHR142W, strain chs7, active compounds read low 0.98 | locus YHR200W, strain rpn10, active compounds read low 1 | locus YIL066C, strain RNR3, active compounds read low 0.995 | locus YIL073C, strain SPO22, active compounds read low 1.06 | locus YIL125W, strain kgd1, active compounds read low 1 | locus YIR030C, strain dcg1, active compounds read low 0.999 | locus YJL092W, strain hpr5, active compounds read low 0.974 | locus YJL095W, strain BCK1 (second series), active compounds read low 0.99 | locus YJL095W, strain BCK1, active compounds read low 0.987 and 0.994 | locus YJL115W, strain asf1, active compounds read low 0.977 | locus YJL129C, strain trk1, active compounds read low 0.99 | locus YJL134W, strain LCB3, active compounds read low 1 | locus YJL154C, strain vps35, active compounds read low 0.981 | locus YJL164C, strain tpk1, active compounds read low 1 | locus YJL166W, strain qcr8, active compounds read low 0.963 | locus YJL168C, strain set2, active compounds read low 1 | locus YJL187C, strain SWE1 (second series), active compounds read low 1 | locus YJL187C, strain SWE1, active compounds read low 0.993 | locus YJR043C, strain POL32, active compounds read low 1.02 | locus YJR066W, strain TOR1, active compounds read low 0.952
